HepG2 viability: qHTS for Inhibitors of TGF-b: Cytotox Counterscreen; HepG2 CAGA-GFP viability, ATP luminescence, 18 h; Potency, µM (doses to about 46.1 µM), without a hit: top-dose activity change, negative = cytotoxicity, usual class: cytotoxic; actives 0.76% (n = 410,000); AID 588856, 2011; also: potency is read from the fitted curve at half-maximal effect
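HepG2 CAGA-GFP cells (1000/well, DMEM with 1% FBS) received compound, then TGF-beta at 500 pg/mL final, and were incubated 18 hours at 37 degrees C. Viability was read by CellTiter-Glo luminescence. Media-only wells were set as complete cell-killing and DMSO as no toxicity.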
TGFb SMAD3 inh: qHTS for Inhibitors of TGF-b; HepG2 CAGA-GFP TGF-b/SMAD3 reporter, GFP fluorescence, 18 h; TGF-beta stimulated, 500 pg/mL final; Potency, µM (titrated, usually from 46.1 µM), inactives show top-dose activity, negative = inhibition, actives largely listed as inhibitors; actives 1.2% (n = 410,000); AID 588855, 2011; also: potency is read from the fitted curve at half-maximal effect; % is scaled to controls: 0 for no effect and ±100 for the full control effect; nearly all actives have a fitted effect of over 65% in size
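HEPG2 CAGA-GFP cells (1000/well, DMEM with 1% FBS) were pre-incubated 2 h at 37 degrees C, given compound by pin tool, then stimulated with TGF-beta at 500 pg/mL final for 18 h before per-cell GFP fluorescence imaging.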
IL-1B inflam inh: qHTS for Inhibitors of Inflammasome Signaling: IL-1-beta AlphaLISA Primary Screen; THP-1 LPS/ATP IL-1B secretion, AlphaLISA, 16 h; active compounds read low; actives 4.7% (n = 360,000); AID 743279, 2014; activity change, % at 57.5 µM; in the data active = activity change below about -50%; inconclusive = mostly about -30% to -49%; also: % is scaled to controls: 0 for no effect and ±100 for the full control effect
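THP-1 cells pretreated 1 hr with compounds (up to 57.5 uM final), then stimulated with LPS (250 ng/mL final) plus ATP (1.25 mM final); secreted IL-1B measured by AlphaLISA after 16 hr, decreased signal indicating inhibition.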
TDP1 cell CPT: qHTS for Inhibitors of human tyrosyl-DNA phosphodiesterase 1 (TDP1): qHTS in cells in presence of CPT. actives 12% (n = 420,000). Potency, µM (top dose mostly 46.2 µM), inactives show at the highest dose activity change, negative = growth inhibition, usual class: inhibitors. chicken DT40 Tdp1-/-;hTDP1 cells + 20 nM CPT, ATP luminescence, 48 h; also: potency is read from the fitted curve at half-maximal effect; % is scaled to controls: 0 for no effect and ±100 for the full control effect; nearly all actives have a fitted effect of over 55% in size
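Cell growth measured by CellTiter-Glo luminescence after a minimum 48 h, 37 C compound exposure with 20 nM CPT in Tdp1-knockout DT40 cells stably expressing hTDP1, seeded 400/well; qHTS titration format.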
TDP1 cell noCPT: qHTS for Inhibitors of human tyrosyl-DNA phosphodiesterase 1 (TDP1): qHTS in cells in absence of CPT. DT40 Tdp1-/- hTDP1 cells, no CPT, ATP luminescence, 48 h. Potency, µM (doses to about 46.2 µM), for the others: at the highest dose activity change, negative = growth inhibition, usual class: inhibitors. AID 686978, 2013. actives 15% (n = 420,000); also: potency is read from the fitted curve at half-maximal effect; % is scaled to controls: 0 for no effect and ±100 for the full control effect; nearly all actives have a fitted effect of over 55% in size
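Seeded 400 DT40-hTDP1 cells/well (vehicle DMSO, no 20 nM CPT); pinned compounds; ≥48 hr at 37 °C; CellTiter-Glo luminescence as viability measure.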
TDP1 block: qHTS Assay for Inhibitors of Tyrosyl-DNA Phosphodiesterase (TDP1). Potency, µM (top dose mostly 130 µM), for inactives: at the highest dose activity change, negative = inhibition, most hits filed as inhibitors. actives 0.28% (n = 350,000). Tyrosyl-DNA phosphodiesterase 1 (Homo sapiens), Q9NUW8. recombinant TDP1, AlphaScreen DNA substrate cleavage. AID 485290, 2010; also: potency is read from the fitted curve at half-maximal effect; % is scaled to controls: 0 for no effect and ±100 for the full control effect; nearly all actives have a fitted effect of over 40% in size
Target sequence (Q9NUW8 whole entry, looked up): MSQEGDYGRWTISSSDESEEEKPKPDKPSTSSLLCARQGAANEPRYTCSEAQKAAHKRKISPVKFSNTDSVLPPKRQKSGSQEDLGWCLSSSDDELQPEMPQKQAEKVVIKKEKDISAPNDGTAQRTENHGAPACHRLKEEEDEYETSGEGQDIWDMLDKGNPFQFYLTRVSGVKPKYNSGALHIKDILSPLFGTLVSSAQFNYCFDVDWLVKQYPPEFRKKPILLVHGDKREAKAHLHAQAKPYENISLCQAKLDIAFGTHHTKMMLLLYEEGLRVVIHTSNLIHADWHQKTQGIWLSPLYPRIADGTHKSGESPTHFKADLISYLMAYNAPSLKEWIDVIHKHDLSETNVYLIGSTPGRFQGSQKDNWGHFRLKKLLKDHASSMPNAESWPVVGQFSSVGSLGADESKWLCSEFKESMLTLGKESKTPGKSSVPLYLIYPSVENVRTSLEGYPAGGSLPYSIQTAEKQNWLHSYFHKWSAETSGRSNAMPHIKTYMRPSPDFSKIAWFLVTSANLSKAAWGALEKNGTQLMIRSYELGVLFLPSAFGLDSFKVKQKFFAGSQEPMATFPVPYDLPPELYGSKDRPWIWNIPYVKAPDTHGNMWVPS
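Tdp1 1 nM final; 15 min RT w/ cpd; substrate 15 nM, 5 min; beads 10 ug/ml, 10 min; AlphaScreen read. Neg ctrl: no enzyme.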
An asterisk follows results filed as active; i = inactive; ? = inconclusive; / = no result given; + = active, no number; [ ] = another dose, or the depositor's remark. Only some compounds are listed: those with a hit (about 19% of all), similar ones and a draw of the others. Unless noted, calls follow the shape of the dose curve; as a rule, active = well fitted curve in the direction sought with a large enough effect; inconclusive = small, poorly fitted or top-dose-only effect, or another doubt; inactive = no such curve, though single readings can be large; an effect the other way counts as inactive or inconclusive.

SMILES	HepG2 viability	TGFb SMAD3 inh	IL-1B inflam inh	TDP1 cell CPT	TDP1 cell noCPT	TDP1 block
O=C(NCc1ccc(Cl)cc1)c1ccccc1CCc1ccccc1	3.4%	-0.3%	-18.3	-11.8%	-29.6%	-2.3%
N=C(N)SCc1nc2ccccn2c1Br	-3.7%	-4.8%	-98.3*	?	?	5.3%
CC(C)=CCn1c2ccc(NC(=O)Nc3ccc(N(C)C)cc3)cc2c(=O)n1C	-1.6%	?	-20.4	?	18.4µM*	/
COC(=O)C1=C(C)N(c2ccc(OC)cc2)C(C)=C(C(=O)OC)C1c1ccccc1	-32.7%	?	0.0	?	20.6µM*	2.7%
CC(=O)c1cccc(NC(=O)N2CCC(NC(=O)C3CCCCC3)CC2)c1	-20.8%	-15.9%	25.1	7.0%	-4.8%	1.4%
Cc1ccc(C(=O)NCC(c2ccco2)S(=O)(=O)c2ccccc2)cc1C (stereo not given)	5.3%	7.1%	/	?	?	2.7%
NNC(=O)c1n[nH]c2c1CC(C1CCCCC1)CC2 (stereo not given)	-8.9%	-6.1%	-11.3	5.17µM*	5.8µM*	-0.3%
O=C(CCNC(=O)c1ccc(Cl)cc1)Nc1ccccc1N1CCCCC1	-18.3%	0.6%	-10.0	?	?	3.1%
COc1ccc(CN2CCC[C@]3(N[C@H](c4ccc(C)cc4)[C@@H]4C(=O)N(Cc5ccccc5)C(=O)[C@@H]43)C2=O)cc1	-10.1%	-12.2%	-21.6	?	?	/
COc1cccc(CN(C)C(=O)CNC(=O)c2ccc(-c3ccccc3)cc2)c1OC	-25.7%	?	-63.2*	?	?	-6.5%
C[C@@H](O[C@H]1OCCN(Cc2n[nH]c(=O)[nH]2)[C@H]1c1ccc(F)cc1)c1cc(C(F)(F)F)cc(C(F)(F)F)c1	/	/	/	18.8µM*	21.1µM*	/
Cc1cc(=O)n(Cc2ccc(F)cc2Cl)c2c1c(C)nn2-c1ccccc1	-2.3%	0.7%	/	-1.9%	3.5%	3.2%
O=C(NC1CCCc2c1cnn2-c1ccccc1F)c1ccccc1N1CCOCC1 (stereo not given)	-7.1%	?	?	16.4µM*	13µM*	2.5%
COc1ccc(NC(=O)c2sc3nc4n(c(=O)c3c2C)CCC4)cc1Cl	-0.2%	20.0%	/	-18.0%	-20.2%	3.9%
C/C(=N/NC(=O)c1ccc(C)nc1)c1ccc2c(c1)CCCC2	8.7%	-4.5%	64.8	14.6µM*	23.1µM*	1.2%
COc1ccc(N2CC(NC(=O)COc3ccccc3F)CC2=O)cc1OC (stereo not given)	-12.3%	1.6%	/	-23.3%	-11.6%	5.2%
CC(C)C[C@@H](C=O)NC(=O)[C@H](CC(C)C)NC(=O)[C@H](CC(C)C)NC(=O)OCc1ccccc1	/	/	/	-6.6%	-12.2%	9.8%
CCc1nnc(NC(=O)c2cccc(C(=O)Nc3nnc(CC)s3)n2)s1	-53.6%	0.251µM*	75.6	0.146µM*	0.0206µM*	5.3%
O=C(NCCc1csc(-c2ccc(F)cc2)n1)c1ccco1	-15.6%	-20.3%	/	?	-26.1%	-0.6%
Oc1ccc(NC(=S)Nc2ccc(F)cc2)cc1	0.6%	2.8%	-1.1	0.1%	?	3.8%
O=C(C1CCCN(S(=O)(=O)c2ccc(F)cc2)C1)N1CCCC1 (stereo not given)	30.5%	0.0%	28.6	12.3%	-6.7%	2.9%
O=C1CSC(=S)N1Cc1cccnc1	-26.3%	7.94µM*	-83.7*	4.61µM*	4.61µM*	9.4%
CC(C)Cn1c(N)c(C(=O)COC(=O)c2cc(C(F)(F)F)nc3ccccc23)c(=O)n(C)c1=O	0.7%	3.4%	6.0	8.2µM*	18.4µM*	10.5%
CC(C)c1nc2scc(-c3ccc(Cl)cc3)c2c(=O)n1N	3.4%	-6.4%	-18.6	25.9µM*	?	4.2%
Cc1cccc(N2CCN(CC(O)COc3ccc(Cl)cc3)CC2)c1 (stereo not given)	0.3%	8.6%	?	?	13µM*	2.5%
SMILES	HepG2 viability	TGFb SMAD3 inh	IL-1B inflam inh	TDP1 cell CPT	TDP1 cell noCPT	TDP1 block
N#Cc1c(-c2ccccc2Cl)cc(-c2ccccc2)nc1Br	-11.9%	?	11.3	?	?	0.0%
CCN(CC)CC#CCOC(=O)C(O)(c1ccccc1)C1CCCCC1 (stereo not given)	-35.6%	2.4%	-22.6	20.6µM*	8.2µM*	5.8%
ClC(/C=N/n1cnnc1)=C/c1ccccc1	-24.5%	?	-94.0*	14.6µM*	1.84µM*	2.5%
CCOc1ccccc1CNC(=O)c1ccc(CS(=O)Cc2cccc(Cl)c2)o1 (stereo not given)	-28.0%	-22.0%	/	?	20.6µM*	2.6%
CC(=O)Cn1ncc(Br)c(Br)c1=O	-12.1%	?	-95.5*	5.8µM*	5.17µM*	2.7%
Cc1cccc(CCN2C(N(C)C)=NC[C@@H]2Cc2ccccc2)c1	-2.5%	2.1%	-59.2*	?	?	0.7%
C[C@@H]1CCCCO[C@H](CN(C)C(=O)Cc2ccccc2)[C@H](C)CN([C@@H](C)CO)C(=O)c2cc(NC(=O)Nc3ccc(F)cc3)ccc2O1	8.8%	?	-29.4	23.1µM*	-23.2%	/
O=C(Nc1ccc2c(c1)OCCO2)C(c1ccnc2ccccc12)N1CCN(C/C=C/c2ccccc2)CC1 (stereo not given)	-38.4%	?	0.0	?	23.1µM*	/

Source: PubChem BioAssay
